# Results published in the supplement of paper PMC11219838.
# A number with no mark means an inactive call.
# System: Caenorhabditis elegans L1 (N2)
# Test: survival and reproduction score of C. elegans L1 (0: 0-10 living worms, 1: 11-20, 2: 21-50, 3: >50, 4: overgrown) (score 0-4); higher = more worms, less nematicidal, active = 1 or less; extreme values may be limits of the assay
# Settings: 60 µM; 6 days; temperature: 20 °C
# Outline: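 In liquid NGM with E. coli HB101, approximately 20 synchronized C. elegans N2 L1s per 96-well well were exposed to compound at 60 µM final (0.6% v/v DMSO) for 6 days at 20 °C with shaking at 200 rpm in sealed plates. Survival and reproduction were judged under a dissection microscope as an ordinal rating of living worms per well. Ratings went from 0 (0–10 worms) to 4 (overgrown, starved) and were averaged over two biological replicates.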
row,SMILES,survival and reproduction score
1,Brc1cccc(-c2nnc(SCc3ccccc3)o2)c1,4
2,O=C(CSc1nnc(-c2ccc(Cl)cc2)o1)NCc1ccccc1,4
3,Clc1ccc(-c2noc(-c3ccc4c(c3)OCCO4)n2)cc1,4
4,Cc1cc(OCc2nc(-c3ccccn3)no2)ccc1Cl,4
5,O=C(CSc1nnc(-c2ccco2)o1)c1ccc(Br)cc1,4
6,COc1nc2ccc(C)cc2cc1-c1noc(-c2cccnc2)n1,4
7,COc1ccc(-c2noc(COc3ccc(Cl)cc3)n2)cc1,4
8,Cc1cccc(-c2nc(-c3ccc4c(c3)OCO4)no2)c1,4
9,CCOc1cc(-c2nc(-c3ccc(OC)cc3)no2)cc(OCC)c1OCC,4
10,Cc1ccccc1-c1noc(-c2ccc(F)cc2)n1,4
11,Cc1ccc(-c2nc(-c3ccc4c(c3)OCO4)no2)cc1,4
12,CCOc1cc(-c2nc(-c3cccnc3)no2)cc(OCC)c1OCC,4
13,COc1ccccc1-c1nc(-c2ccc(Cl)cc2)no1,4
14,CCN(C(=O)CSc1nnc(-c2ccncc2)o1)c1ccccc1,4
15,O=C(CSc1nnc(-c2ccncc2)o1)Nc1ccccc1Cl,4
16,COc1nc(C)ccc1-c1noc(-c2ccccc2C)n1,4
17,Cc1ccc(-c2noc(-c3cccc(C)c3)n2)cc1,0 (active)
18,NC(=O)COc1ccccc1-c1nc(-c2ccccc2Cl)no1,4
19,Cc1ccc(-c2nnc(SCC(=O)Nc3ccccc3)o2)cc1,4

row,SMILES,survival and reproduction score
1,O=C(CSc1nnc(-c2ccc(Cl)cc2Cl)o1)N1CCCCC1,4
2,CC(C)(C)c1ccc(-c2nnc(SCc3cccc(C#N)c3)o2)cc1,3.5
3,Clc1ccc(-c2nc(-c3ccncc3)no2)cc1,0.5 (active)
4,COc1ccccc1-c1noc(-c2ccc(C(C)(C)C)cc2)n1,4
5,Cc1cccc(-c2noc(COc3cc(C)ccc3C)n2)c1,2
6,Cn1c(SCc2nnc(-c3ccccc3)o2)nnc1-c1ccco1,4
7,COc1ccc(Cl)cc1-c1noc(-c2ccccc2)n1,1 (active)
8,Fc1ccccc1-c1nc(-c2ccccc2)no1,0 (active)
9,CCCCCOC(=O)CSc1nnc(-c2ccc(Cl)cc2Cl)o1,4
10,COc1nc(C)ccc1-c1noc(-c2ccc(C)cc2)n1,4
11,Cc1cccc(-c2nnc(SCC(=O)NCCc3ccccc3)o2)c1,4
12,Cc1ccc(Cl)cc1NC(=O)CSc1nnc(-c2ccncc2)o1,4
13,CCOC(=O)c1ccc(OCc2nc(-c3cccs3)no2)cc1,4
14,CCc1nnc(NC(=O)CSc2nnc(-c3cccc(C)c3)o2)s1,4
15,COc1ccc(-c2nc(-c3ccccc3Cl)no2)cc1,4
16,COc1ccc(NC(=O)c2ccccc2-c2nc(-c3ccccc3C)no2)cc1,4
17,Fc1ccc(-c2noc(-c3ccc(Cl)cc3)n2)cc1,1 (active)
18,Fc1ccc(OCc2nc(-c3ccc(Cl)cc3)no2)cc1,4
19,CCOC(=O)c1ccc(NC(=O)c2ccccc2-c2nc(-c3cccc(C)c3)no2)cc1,4
